# Results from PubChem BioAssay (EPA / NIEHS).
# Records with an inconclusive call do not appear. Some compounds were tested as several samples or in several runs, with calls that do not always agree. Active and inactive are the calls of the source. The calls were made as follows, unless noted: active = hit-call score of the fitted dose curve at least 0.9, where 1 is the maximum; inactive = score below 0.9.
# Legend:
# [1] = test system: TTR (gene 7276); experiment: CCTE_GLTED_hTTR_0.125uM: CCTE's human Transthyretin (hTTR) Inhibition Assay, with 0.125uM TTR, Great Lakes Toxicology and Ecology Division (GLTED) Lab (AID 2284431);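 also: hits lower the fluorescence signal relative to DMSO baseline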
# Procedure, shortened: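 Fluorescence (380 ex, 475 em) reported the ANSA probe remaining bound to 0.125uM human transthyretin. Chemicals were incubated with the protein for 2 hours; activity was scored as loss of signal against DMSO negative control.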
# [2] = molecular target: human Matrix Metalloproteinase-9 (MMP9), MMP9 (gene 4318) (UniProt P14780); experiment: NVS_ENZ_hMMP9: NovaScreen (NVS) Enzymatic Assay for human Matrix Metalloproteinase-9 (MMP9) (AID 2283190; active = hit-call score of the fitted dose curve at least 0.9, where 1 is the maximum;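 also: cell-free recombinant MMP9 protease activity read by fluorescent substrate signal; active means inhibition seen as loss of fluorescence signal versus DMSO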)
# Chain of human Matrix Metalloproteinase-9 (MMP9), MMP9 (gene 4318) (P14780 whole entry, looked up): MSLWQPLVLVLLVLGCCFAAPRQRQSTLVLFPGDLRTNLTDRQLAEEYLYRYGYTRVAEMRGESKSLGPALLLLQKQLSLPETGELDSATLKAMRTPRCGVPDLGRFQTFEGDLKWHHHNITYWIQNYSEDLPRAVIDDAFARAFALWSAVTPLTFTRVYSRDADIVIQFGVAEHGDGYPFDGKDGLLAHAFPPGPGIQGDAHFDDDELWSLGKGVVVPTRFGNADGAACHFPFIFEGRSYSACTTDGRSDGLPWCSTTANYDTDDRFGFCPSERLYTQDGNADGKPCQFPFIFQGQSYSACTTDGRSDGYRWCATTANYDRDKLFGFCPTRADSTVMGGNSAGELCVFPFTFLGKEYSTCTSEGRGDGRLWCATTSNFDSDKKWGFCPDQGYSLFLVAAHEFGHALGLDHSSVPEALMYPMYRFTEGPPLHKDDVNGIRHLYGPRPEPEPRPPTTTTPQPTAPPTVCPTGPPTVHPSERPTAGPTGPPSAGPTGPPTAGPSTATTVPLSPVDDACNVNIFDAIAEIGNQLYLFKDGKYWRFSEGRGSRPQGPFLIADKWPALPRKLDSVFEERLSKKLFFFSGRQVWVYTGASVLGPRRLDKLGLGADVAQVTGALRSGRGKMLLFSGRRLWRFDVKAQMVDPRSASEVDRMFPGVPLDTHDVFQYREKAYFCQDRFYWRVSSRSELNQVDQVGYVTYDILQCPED
# Procedure, shortened: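 Screening concentration 25 uM, duplicate wells, then dose series for confirmation. Cell-free enzymatic reaction measured by fluorescence intensity 1 h post-dosing; decreased signal versus DMSO taken as activity.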
# [3] = molecular target: Androgen Receptor/SRC-1 Co-activator, AR (gene 367) (UniProt P10275); experiment: OT_AR_ARSRC1_0960: Odyssey Thera (OT) 16-hour HEK293T Protein-Complementation Assay for Androgen Receptor/SRC-1 Co-activator (AID 2283353; active = hit-call score of the fitted dose curve at least 0.9, where 1 is the maximum;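 also: actives raise the signal above DMSO so potency reflects increased AR and SRC-1 complex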)
# Chain of Androgen Receptor/SRC-1 Co-activator, AR (gene 367) (P10275 whole entry, looked up, the tested form may be a part): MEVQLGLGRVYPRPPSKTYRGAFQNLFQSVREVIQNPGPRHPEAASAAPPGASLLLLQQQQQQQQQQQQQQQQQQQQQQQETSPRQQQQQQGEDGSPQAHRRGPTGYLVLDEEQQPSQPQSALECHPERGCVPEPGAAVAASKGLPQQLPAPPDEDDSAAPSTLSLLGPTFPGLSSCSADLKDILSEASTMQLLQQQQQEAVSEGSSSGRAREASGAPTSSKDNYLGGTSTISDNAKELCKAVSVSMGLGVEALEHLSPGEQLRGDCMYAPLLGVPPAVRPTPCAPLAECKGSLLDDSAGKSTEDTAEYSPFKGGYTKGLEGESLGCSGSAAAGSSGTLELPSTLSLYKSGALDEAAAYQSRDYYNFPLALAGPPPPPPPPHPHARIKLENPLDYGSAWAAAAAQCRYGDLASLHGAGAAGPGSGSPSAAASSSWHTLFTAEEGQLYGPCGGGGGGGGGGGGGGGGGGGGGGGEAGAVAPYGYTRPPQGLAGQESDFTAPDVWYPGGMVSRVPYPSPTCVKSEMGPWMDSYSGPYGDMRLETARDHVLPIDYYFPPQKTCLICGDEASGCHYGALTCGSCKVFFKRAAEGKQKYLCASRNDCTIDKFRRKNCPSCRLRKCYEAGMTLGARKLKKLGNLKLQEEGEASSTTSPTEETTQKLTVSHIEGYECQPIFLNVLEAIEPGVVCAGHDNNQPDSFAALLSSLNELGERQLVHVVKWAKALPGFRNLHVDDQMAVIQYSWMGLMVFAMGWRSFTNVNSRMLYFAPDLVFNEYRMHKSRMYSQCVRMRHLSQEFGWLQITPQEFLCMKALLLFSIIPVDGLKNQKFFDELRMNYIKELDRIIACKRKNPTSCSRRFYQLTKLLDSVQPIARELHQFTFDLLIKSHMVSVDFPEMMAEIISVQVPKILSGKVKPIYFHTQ
# Procedure, shortened: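 Split-Venus PCA, AR/SRC-1 fusions, stable HEK293T; 16 h compound exposure; imaged at 488 and 635 nm; N/C ratio (488 nm channel), min 400 cells/image; positive-direction fit, DMSO baseline.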
# [4] = molecular target: Androgen Receptor/SRC-1 Co-activator, AR (gene 367) (UniProt P10275); experiment: OT_AR_ARSRC1_0480: Odyssey Thera (OT) 8-hour HEK293T Protein-Complementation Assay for Androgen Receptor/SRC-1 Co-activator (AID 2283354; active = hit-call score of the fitted dose curve at least 0.9, where 1 is the maximum;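 also: hits raise the complementation signal above DMSO so AC50 marks enhancers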)
# Procedure, shortened: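 HEK293T cells stably expressing AR and SRC-1 fused to Venus YFP fragments, imaged 8 h after dosing. Complementation fluorescence scored as nuclear/cytoplasmic ratio at 488 nm in at least 400 cells per image; gain fitted versus DMSO.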
# [5] = molecular target: Agonist Androgen Response Element (ARE), AR (gene 367) (UniProt P10275); experiment: OT_AR_ARELUC_AG_1440: Odyssey Thera (OT) 24-hour CHO-K1 Luciferase Assay for Agonist Androgen Response Element (ARE) (AID 2283379; active = hit-call score of the fitted dose curve at least 0.9, where 1 is the maximum)
# Chain of Agonist Androgen Response Element (ARE), AR (gene 367) (P10275 whole entry, looked up): as the sequence (P10275 whole entry, looked up, the tested form may be a part) above
# Procedure, shortened: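 CHO-K1 cells carrying an ARE-driven luciferase reporter were exposed to compounds for 24 h. Luminescence was then read after adding a D-luciferin/ATP mix, and activity was scored as a gain in signal over DMSO vehicle.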
# [6] = molecular target: AR (gene 367) (UniProt P10275); experiment: ACEA_AR_antagonist_80hr: ACEA Biosciences xCELLigence Real-Time Cell Analysis on Androgen Receptor Antagonism for Proliferation (AID 2283787; active = hit-call score of the fitted dose curve at least 0.9, where 1 is the maximum;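 also: 22Rv1 human prostate cancer cells with growth followed by electrical impedance; hits lower the impedance growth signal relative to DMSO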)
# Chain of AR (gene 367) (P10275 whole entry, looked up): as the sequence (P10275 whole entry, looked up, the tested form may be a part) above
# Procedure, shortened: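 22Rv1 cells in assay medium, growth tracked by electrical impedance; compounds eight-point 1:4 dilutions from 100 uM final, duplicate plates. Endpoint at 80 h; loss of signal versus DMSO.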
# [7] = molecular target: human Dopamine Transporter (DAT), SLC6A3 (gene 6531) (UniProt Q01959); experiment: NVS_TR_hDAT: NovaScreen (NVS) Transporter Assay for human Dopamine Transporter (DAT) (AID 2283374; active = hit-call score of the fitted dose curve at least 0.9, where 1 is the maximum;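 also: activity means loss of bound radioligand signal relative to DMSO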)
# Chain of human Dopamine Transporter (DAT), SLC6A3 (gene 6531) (Q01959 whole entry, looked up): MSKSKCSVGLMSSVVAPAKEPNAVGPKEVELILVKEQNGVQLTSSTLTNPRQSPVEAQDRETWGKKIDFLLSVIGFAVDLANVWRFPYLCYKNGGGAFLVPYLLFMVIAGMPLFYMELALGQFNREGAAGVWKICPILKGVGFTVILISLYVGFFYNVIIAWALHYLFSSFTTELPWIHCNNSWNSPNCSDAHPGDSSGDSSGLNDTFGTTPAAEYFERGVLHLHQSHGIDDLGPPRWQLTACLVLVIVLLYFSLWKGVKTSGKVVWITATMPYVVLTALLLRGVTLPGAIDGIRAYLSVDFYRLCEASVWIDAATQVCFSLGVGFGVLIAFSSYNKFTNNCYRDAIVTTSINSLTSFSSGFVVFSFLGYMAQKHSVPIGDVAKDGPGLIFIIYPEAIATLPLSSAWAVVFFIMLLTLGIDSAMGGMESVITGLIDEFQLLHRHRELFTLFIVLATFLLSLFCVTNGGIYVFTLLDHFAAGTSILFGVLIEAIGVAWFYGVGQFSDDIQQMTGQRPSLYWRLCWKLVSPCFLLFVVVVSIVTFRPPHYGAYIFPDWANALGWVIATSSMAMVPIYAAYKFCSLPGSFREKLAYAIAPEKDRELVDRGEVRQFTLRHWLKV
# Procedure, shortened: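 Cell-free radioligand displacement binding at human DAT, 1 h after dosing, with filtration and scintillation counting. Primary screen in duplicate at 25 uM, actives then in concentration series. Loss of bound signal versus DMSO scored.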
# [8] = CCTE_Shafer_MEA_acute_burst_duration_mean: CCTE's Neural Acute Assay for Mean Burst Duration, Shafer Lab (AID 2284014);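 also: hits are decreases in mean burst duration relative to DMSO controls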
# Procedure, shortened: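 Rat primary cortical neurons on 48-well MEA, treated at DIV 13 or 15 with 0.03-40 uM in at least 3 wells. Value is percent change in mean burst duration, comparing 40 min recordings at 37 C before and during exposure.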
# [9] = CCTE_Shafer_MEA_acute_per_burst_spike_number_mean: CCTE's Neural Acute Assay for Average Number of Spikes Per Burst, Shafer Lab (AID 2284015);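 also: hits are decreases in mean spikes per burst versus baseline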
# Procedure, shortened: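 We recorded spontaneous network firing of rat cortical neurons for 40 min before and 40 min during exposure to compound at 0.03-40 uM, at 37 C. Spikes were detected adaptively at 8x rms noise, and the change in average spikes per burst was fitted against DMSO.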
# [10] = CCTE_Shafer_MEA_acute_interburst_interval_mean: CCTE's Neural Acute Assay for Mean Interburst Interval, Shafer Lab (AID 2284016);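 also: percent change of mean interburst interval versus each well's own pre-dose baseline; curves fitted for decrease in interburst interval relative to DMSO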
# Procedure, shortened: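 MEA recording of spontaneous network bursting in primary rat cortical cultures; mean interburst interval was compared before and after a 40-min compound exposure (0.03-40 uM) and expressed as percent change, relative to DMSO.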
# [11] = CCTE_Shafer_MEA_acute_burst_percentage_mean: CCTE's Neural Acute Assay for Percentage of Spikes in a Burst, Shafer Lab (AID 2284017);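 as to AC50: curve fitted for loss of signal so potency reflects decreased burst percentage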
# Procedure, shortened: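 Compounds were tested at 0.03-40 uM on primary rat cortical neuron networks grown over microelectrodes, with at least three wells per compound. Spontaneous firing was recorded for 40 min before and 40 min after dosing, and the change in burst percentage was computed per well.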
# [12] = CCTE_Shafer_MEA_acute_burst_percentage_std: CCTE's Neural Acute Assay for Standard Deviation of Burst Percentage, Shafer Lab (AID 2284018);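 also: fitted in the negative direction so actives lower burst percentage SD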
# Procedure, shortened: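 Rat primary cortical neurons on 48-well MEAs, DIV 13 or 15, 37 C. 40-min baseline then 40-min recording with compound (0.03-40 uM); well-level SD of per-electrode burst spike percentage, expressed as percent change from baseline.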
# [13] = CCTE_Shafer_MEA_acute_per_network_burst_spike_number_mean: CCTE's Neural Acute Assay for Average Number of Spikes in a Network Burst, Shafer Lab (AID 2284019);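 as to AC50: curve fitted for loss of signal so actives reduce spikes per network burst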
# Procedure, shortened: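 Rat primary cortical neurons on 48-well MEA at DIV 13 or 15, 37 C; compounds 0.03-40 uM, at least three wells each. 40-min baseline then 40-min exposure recording; percent change in mean spikes per network burst.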
# [14] = CCTE_Shafer_MEA_acute_per_network_burst_spike_number_std: CCTE's Neural Acute Assay for Standard Deviation of Number of Spikes in a Network Burst, Shafer Lab (AID 2284020);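 also: fitted for decrease in spike-number SD versus DMSO so actives lower it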
# Procedure, shortened: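 Rat primary cortical neurons on 48-well MEA (16 electrodes/well), treated DIV 13 or 15 at 0.03-40 uM, ≥3 wells per compound. 40 min recordings at 37 C before and after dosing; value is percent change in network-burst spike-number SD, negative direction vs DMSO.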
# [15] = CCTE_Shafer_MEA_acute_per_network_burst_electrodes_number_mean: CCTE's Neural Acute Assay for Mean Number of Electrodes in a Network Burst, Shafer Lab (AID 2284021);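 also: curves fitted for decreases only so hits reduce electrodes per burst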
# Procedure, shortened: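 Primary rat cortical networks, mwMEA, 37 C. 20 min stabilization, 40 min baseline, compound 0.03-40 uM, 40 min re-record. Wells need >=10 active electrodes; percent change per well, negative fitting direction.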
# [16] = CCTE_Shafer_MEA_acute_network_burst_percentage: CCTE's Neural Acute Assay for Percentage of Network Bursts, Shafer Lab (AID 2284022);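 also: curves fitted for loss so actives lower network burst percentage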
# Procedure, shortened: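 Readout is the fraction of spikes falling in network bursts, expressed as per-well percent change from a 40-min pre-exposure baseline. Primary rat cortical neurons on MEA were exposed to 0.03-40 uM compound on DIV 13 or 15 and recorded for 40 min at 37 C.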
# [17] = CCTE_Shafer_MEA_acute_cross_correlation_area: CCTE's Neural Acute Assay for Area of Cross Correlation, Shafer Lab (AID 2284024);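 also: area under pooled inter-electrode spike cross-correlation near zero lag as percent change from own baseline; curves fitted for loss of cross-correlation area so actives lower synchrony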
# Procedure, shortened: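 Plates equilibrated 20 min at 37 C, then 40 min baseline was recorded, compound was added (0.03-40 uM), and a further 40 min was recorded. Wells needed ≥10 active electrodes (≥5 spikes/min) on exposure day.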
# [18] = CCTE_Shafer_MEA_acute_cross_correlation_HWHM: CCTE's Neural Acute Assay for Cross Correlation at Half Width at Half Maximum, Shafer Lab (AID 2284026);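 also: percent change per well from pre-dose baseline in spike cross-correlogram half width; hits are a decrease in cross-correlogram half width relative to DMSO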
# Procedure, shortened: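 Rat cortical neuron cultures on microelectrode arrays were equilibrated 20 min at 37 C, recorded 40 min at baseline, then 40 min after compound addition (0.03-40 uM, ≥3 wells). Spikes were detected at 8x rms noise after 300-5000 Hz band-pass filtering.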
# [19] = CCTE_Shafer_MEA_acute_synchrony_index: CCTE's Neural Acute Assay for Synchrony, Shafer Lab (AID 2284027);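 also: fitted for loss of signal so actives lower synchrony relative to DMSO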
# Procedure, shortened: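 Readout is percent change in the unitless network synchrony index (0 low, 1 high) between a 40-min baseline and a 40-min recording in compound. Cultures were primary rat cortical neurons on MEAs, treated at 0.03-40 uM on DIV 13 or 15.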
# [20] = CCTE_Shafer_MEA_acute_LDH: CCTE's Lactate Dehydrogenase Assay for Cytotoxicity in the Neural Acute Assay, Shafer Lab (AID 2284086; active = hit-call score of the fitted dose curve at least 0.9, where 1 is the maximum;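 also: active means LDH release rises above DMSO vehicle level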)
# Procedure, shortened: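 Rat cortical neurons cultured on microelectrode arrays; baseline 40-min recording, compound added, second 40-min recording; medium then sampled for released LDH (colorimetric kit, 490 nm). DMSO = negative control.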
compound,measurement,setting,value
Oc1cc(Cl)ccc1Cl,AC50,[1],1.17 µM (active)
N#Cc1cccc(C#N)c1,AC50,[2],7.24 µM (active)
CN(C)N,outcome,[3],inactive
same,outcome,[4],inactive
same,outcome,[5],inactive
same,outcome,[6],inactive
CCOP(=O)(OCC)Oc1ccc([N+](=O)[O-])cc1,AC50,[1],5.87 µM (active)
Clc1ccc(-c2ccccc2)cc1,outcome,[7],inactive
O=[N+]([O-])O,outcome,[8],inactive
same,outcome,[9],inactive
same,outcome,[10],inactive
same,outcome,[11],inactive
same,outcome,[12],inactive
same,AC50,[13],0.003 µM (active)
same,outcome,[13],inactive
same,AC50,[14],0.003 µM (active)
same,outcome,[14],inactive
same,outcome,[15],inactive
same,AC50,[16],0.0386 µM (active)
same,outcome,[16],inactive
same,AC50,[17],0.23 µM (active)
same,outcome,[17],inactive
same,outcome,[18],inactive
same,outcome,[19],inactive
same,outcome,[20],inactive
Nc1cc(Cl)cc(Cl)c1,AC50,[1],6.93 µM (active)
CC(C)(c1cc(Cl)c(O)c(Cl)c1)c1cc(Cl)c(O)c(Cl)c1,outcome,[7],inactive
same,AC50,[1],0.0355 µM (active)
COc1ccc(CO)cc1,outcome,[8],inactive
same,AC50,[9],3.71 µM (active)
same,outcome,[10],inactive
same,AC50,[11],3.79 µM (active)
same,outcome,[12],inactive
same,AC50,[13],25.4 µM (active)
same,outcome,[14],inactive
same,outcome,[15],inactive
same,outcome,[16],inactive
same,outcome,[17],inactive
same,outcome,[18],inactive
same,AC50,[19],3.81 µM (active)
same,outcome,[20],inactive
COc1cc(OC)nc(Oc2cccc(Oc3nc(OC)cc(OC)n3)c2C(=O)O)n1,outcome,[3],inactive
same,outcome,[4],inactive
same,outcome,[5],inactive
same,outcome,[6],inactive
Oc1ccc(C2(c3ccc(O)cc3)c3ccccc3-c3ccccc32)cc1,outcome,[8],inactive
same,AC50,[9],20.5 µM (active)
same,outcome,[10],inactive
same,AC50,[11],24.8 µM (active)
same,AC50,[12],22.8 µM (active)
same,outcome,[13],inactive
same,AC50,[14],23.1 µM (active)
same,outcome,[15],inactive
same,AC50,[16],26.4 µM (active)
same,AC50,[17],0.0252 µM (active)
same,AC50,[18],28.1 µM (active)
same,AC50,[19],25.4 µM (active)
same,outcome,[20],inactive
O=CNC(N1CCN(C(NC=O)C(Cl)(Cl)Cl)CC1)C(Cl)(Cl)Cl (configuration not stated),outcome,[3],inactive
same,outcome,[4],inactive
same,outcome,[5],inactive
same,outcome,[6],inactive
CCOP(=O)(OCC)OCC,AC50,[2],5.9 µM (active)
Cc1ccc(C)c2ccccc12,outcome,[3],inactive
same,outcome,[4],inactive
same,outcome,[5],inactive
CC(C)(C)C(O)C(Oc1ccc(-c2ccccc2)cc1)n1cncn1 (configuration not stated),AC50,[7],13.4 µM (active)
C[C@]12CC[C@H](O)C[C@H]1CC[C@@H]1[C@@H]2C[C@@H](O)[C@]2(C)[C@@H](C3=CC(=O)OC3)CC[C@]12O,AC50,[7],40.9 µM (active)
O=c1c2ccccc2c(=O)c2c1cc(Cl)c1[nH]c3c([nH]c12)c(Cl)cc1c(=O)c2ccccc2c(=O)c13,outcome,[8],inactive
same,outcome,[9],inactive
same,outcome,[10],inactive
same,AC50,[11],21 µM (active)
same,outcome,[12],inactive
same,outcome,[13],inactive
same,outcome,[14],inactive
same,outcome,[15],inactive
same,outcome,[16],inactive
same,outcome,[17],inactive
same,outcome,[18],inactive
same,outcome,[19],inactive
same,outcome,[20],inactive
C[N+](=O)[O-],AC50,[2],1.45 µM (active)
Nc1ccc(Cl)c(Cl)c1,AC50,[1],18.3 µM (active)
Cc1ccc(OP(=O)(Oc2ccc(C)cc2)Oc2ccc(C)cc2)cc1 (tested in a mixture with another compound),outcome,[8],inactive
same,AC50,[9],3.99 µM (active)
same,AC50,[10],7.32 µM (active)
same,AC50,[11],6.45 µM (active)
same,AC50,[12],3.66 µM (active)
same,AC50,[13],3.4 µM (active)
same,AC50,[14],3.32 µM (active)
same,AC50,[15],7.68 µM (active)
same,AC50,[16],7.23 µM (active)
same,outcome,[17],inactive
same,AC50,[18],8.25 µM (active)
same,AC50,[19],6.01 µM (active)
same,outcome,[20],inactive
CC(C)CCCCCCCOC(=O)c1ccccc1C(=O)OCCCCCCCC(C)C,AC50,[2],10.9 µM (active)
O=C(NCNC(=O)NC1C(=O)NC(=O)N1CO)NC1C(=O)NC(=O)N1CO (configuration not stated),outcome,[3],inactive
same,outcome,[4],inactive
same,outcome,[5],inactive
same,outcome,[6],inactive
CCC[N+](=O)[O-],AC50,[2],6.06 µM (active)
CC1(C)[C@H](C(=O)O[C@H](C#N)c2cccc(Oc3ccccc3)c2)[C@@H]1C=C(Br)Br,outcome,[3],inactive
same,outcome,[4],inactive
same,AC50,[7],7.41 µM (active)
same,outcome,[5],inactive
same,AC50,[6],50 µM (active)
same,outcome,[6],inactive
same,AC50,[8],0.418 µM (active)
same,AC50,[9],0.387 µM (active)
same,AC50,[10],2.09 µM (active)
same,AC50,[11],1.1 µM (active)
same,AC50,[12],2.72 µM (active)
same,AC50,[13],1.5 µM (active)
same,AC50,[14],0.642 µM (active)
same,outcome,[15],inactive
same,AC50,[16],0.639 µM (active)
same,AC50,[17],0.203 µM (active)
same,AC50,[18],3.1 µM (active)
same,AC50,[19],0.866 µM (active)
same,outcome,[20],inactive
O=C1C=CC(=O)C=C1,AC50,[7],13.9 µM (active)
